Laboratory results taken from ChEMBL document CHEMBL1961873, “Compounds: GSK PKIS; Assays: Nanosyn kinase panel” (2012).
“And” between values parts separate entries of the source, which are not always exact repeats. Equal entries are not always repeated.

Experiments:
[1] = target: T1, Serine/threonine-protein kinase TBK1 (Homo sapiens) (UniProt Q9UHD2); conditions: at 1 µM;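 note: values are mean inhibition of TBK1, screened as part of the GSK published kinase inhibitor set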
T1 sequence (whole entry): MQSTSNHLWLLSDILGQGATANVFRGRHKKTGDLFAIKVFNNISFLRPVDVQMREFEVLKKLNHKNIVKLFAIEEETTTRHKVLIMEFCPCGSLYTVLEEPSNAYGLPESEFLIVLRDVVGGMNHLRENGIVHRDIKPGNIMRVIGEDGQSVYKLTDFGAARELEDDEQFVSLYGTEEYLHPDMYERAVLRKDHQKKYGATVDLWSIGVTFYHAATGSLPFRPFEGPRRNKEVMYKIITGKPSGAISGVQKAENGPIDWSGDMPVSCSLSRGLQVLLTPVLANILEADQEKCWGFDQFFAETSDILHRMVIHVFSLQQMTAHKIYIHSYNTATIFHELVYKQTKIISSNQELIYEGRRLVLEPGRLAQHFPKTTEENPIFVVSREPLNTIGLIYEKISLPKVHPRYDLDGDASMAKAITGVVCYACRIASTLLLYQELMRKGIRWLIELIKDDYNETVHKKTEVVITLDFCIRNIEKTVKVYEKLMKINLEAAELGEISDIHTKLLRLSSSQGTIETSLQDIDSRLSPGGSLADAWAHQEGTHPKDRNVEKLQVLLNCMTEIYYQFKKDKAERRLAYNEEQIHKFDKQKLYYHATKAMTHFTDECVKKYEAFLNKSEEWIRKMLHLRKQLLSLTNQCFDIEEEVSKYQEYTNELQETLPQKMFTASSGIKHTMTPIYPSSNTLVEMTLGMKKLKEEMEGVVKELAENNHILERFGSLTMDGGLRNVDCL

[2] = target: T2, Testis-specific serine/threonine-protein kinase 1 (Homo sapiens) (UniProt Q9BXA7); conditions: at 0.1 µM
T2 sequence (whole entry): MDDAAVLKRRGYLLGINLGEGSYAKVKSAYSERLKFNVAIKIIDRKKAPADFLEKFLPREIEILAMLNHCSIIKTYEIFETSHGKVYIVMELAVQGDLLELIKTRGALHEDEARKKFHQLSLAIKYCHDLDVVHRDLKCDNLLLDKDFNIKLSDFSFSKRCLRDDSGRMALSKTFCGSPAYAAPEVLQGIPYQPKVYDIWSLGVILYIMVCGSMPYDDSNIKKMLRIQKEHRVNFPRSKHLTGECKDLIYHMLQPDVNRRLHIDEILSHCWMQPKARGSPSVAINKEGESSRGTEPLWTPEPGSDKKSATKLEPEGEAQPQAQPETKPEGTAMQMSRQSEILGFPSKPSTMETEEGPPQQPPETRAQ

[3] = target: T2, Testis-specific serine/threonine-protein kinase 1 (Homo sapiens); conditions: at 1 µM
[4] = target: T3, Testis-specific serine/threonine-protein kinase 2 (Homo sapiens) (UniProt Q96PF2); conditions: at 0.1 µM
T3 sequence (whole entry): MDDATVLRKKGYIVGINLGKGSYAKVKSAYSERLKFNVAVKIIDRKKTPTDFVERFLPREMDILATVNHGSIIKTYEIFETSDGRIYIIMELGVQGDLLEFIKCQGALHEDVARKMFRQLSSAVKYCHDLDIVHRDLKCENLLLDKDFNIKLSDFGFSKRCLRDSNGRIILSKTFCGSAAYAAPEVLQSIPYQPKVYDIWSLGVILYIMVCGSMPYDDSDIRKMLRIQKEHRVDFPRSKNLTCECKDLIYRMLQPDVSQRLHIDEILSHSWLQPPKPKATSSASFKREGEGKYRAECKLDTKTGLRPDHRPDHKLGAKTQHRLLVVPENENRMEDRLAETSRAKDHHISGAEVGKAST

[5] = target: T3, Testis-specific serine/threonine-protein kinase 2 (Homo sapiens); conditions: at 1 µM
[6] = target: Casein kinase I isoform alpha (Homo sapiens) (UniProt P48729); conditions: at 0.1 µM
[7] = target: Casein kinase I isoform alpha (Homo sapiens) (UniProt P48729); conditions: at 1 µM
[8] = target: Casein kinase I isoform gamma-1 (Homo sapiens) (UniProt Q9HCP0); conditions: at 0.1 µM
[9] = target: Casein kinase I isoform gamma-1 (Homo sapiens) (UniProt Q9HCP0); conditions: at 1 µM
[10] = target: Casein kinase I isoform gamma-2 (Homo sapiens) (UniProt P78368); conditions: at 0.1 µM
[11] = target: Casein kinase I isoform gamma-2 (Homo sapiens) (UniProt P78368); conditions: at 1 µM
[12] = target: Casein kinase I isoform gamma-3 (Homo sapiens) (UniProt Q9Y6M4); conditions: at 0.1 µM
[13] = target: Casein kinase I isoform gamma-3 (Homo sapiens) (UniProt Q9Y6M4); conditions: at 1 µM
[14] = target: Cyclin-dependent kinase 1 (Homo sapiens) (UniProt P06493); conditions: at 0.1 µM
[15] = target: Cyclin-dependent kinase 1 (Homo sapiens) (UniProt P06493); conditions: at 1 µM
[16] = target: Cyclin-dependent kinase 2 (Homo sapiens) (UniProt P24941); conditions: at 0.1 µM
[17] = target: Cyclin-dependent kinase 2 (Homo sapiens) (UniProt P24941); conditions: at 1 µM
[18] = target: Cyclin-dependent kinase 2 (Homo sapiens) (UniProt P24941); conditions: at 0.1 µM; remark: listed apart in the source
[19] = target: Cyclin-dependent kinase 2 (Homo sapiens) (UniProt P24941); conditions: at 1 µM; remark: listed apart in the source
[20] = target: CDK3/Cyclin E (Homo sapiens) (UniProt P24864+Q00526); conditions: at 0.1 µM;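 note: reported percentages are mean inhibition values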
Sequence of CDK3/Cyclin E (Homo sapiens) (P24864 whole entry, looked up): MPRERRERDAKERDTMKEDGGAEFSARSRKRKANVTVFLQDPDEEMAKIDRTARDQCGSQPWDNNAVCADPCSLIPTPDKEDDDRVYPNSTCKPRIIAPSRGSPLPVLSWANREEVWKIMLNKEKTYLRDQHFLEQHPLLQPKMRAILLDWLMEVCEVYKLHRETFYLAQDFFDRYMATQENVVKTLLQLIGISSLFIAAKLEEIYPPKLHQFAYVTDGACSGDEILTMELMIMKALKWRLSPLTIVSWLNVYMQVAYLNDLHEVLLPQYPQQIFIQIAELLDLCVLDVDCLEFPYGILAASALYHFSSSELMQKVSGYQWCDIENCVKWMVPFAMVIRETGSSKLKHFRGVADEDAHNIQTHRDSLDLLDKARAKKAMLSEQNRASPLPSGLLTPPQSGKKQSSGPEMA
Sequence of CDK3/Cyclin E (Homo sapiens) (Q00526 whole entry, looked up): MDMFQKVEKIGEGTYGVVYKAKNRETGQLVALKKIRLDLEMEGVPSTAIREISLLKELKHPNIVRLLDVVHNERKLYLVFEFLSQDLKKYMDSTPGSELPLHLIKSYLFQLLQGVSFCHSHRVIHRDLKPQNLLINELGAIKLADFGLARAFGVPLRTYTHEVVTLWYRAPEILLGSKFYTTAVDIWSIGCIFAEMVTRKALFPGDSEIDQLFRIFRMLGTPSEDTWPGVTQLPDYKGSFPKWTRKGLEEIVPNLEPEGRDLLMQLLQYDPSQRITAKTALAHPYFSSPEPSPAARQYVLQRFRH

Sequence of Cyclin-dependent kinase 1 (Homo sapiens) (P06493 whole entry, looked up): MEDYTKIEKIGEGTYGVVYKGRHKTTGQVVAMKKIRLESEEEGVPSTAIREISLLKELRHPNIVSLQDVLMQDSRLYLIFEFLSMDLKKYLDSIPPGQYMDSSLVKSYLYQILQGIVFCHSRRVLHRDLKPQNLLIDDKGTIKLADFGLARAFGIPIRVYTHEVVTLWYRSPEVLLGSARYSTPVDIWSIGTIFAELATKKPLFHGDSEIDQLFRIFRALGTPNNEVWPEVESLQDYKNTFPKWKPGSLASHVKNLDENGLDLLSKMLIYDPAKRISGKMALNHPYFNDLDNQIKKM
Sequence of Casein kinase I isoform gamma-3 (Homo sapiens) (Q9Y6M4 whole entry, looked up, canonical isoform): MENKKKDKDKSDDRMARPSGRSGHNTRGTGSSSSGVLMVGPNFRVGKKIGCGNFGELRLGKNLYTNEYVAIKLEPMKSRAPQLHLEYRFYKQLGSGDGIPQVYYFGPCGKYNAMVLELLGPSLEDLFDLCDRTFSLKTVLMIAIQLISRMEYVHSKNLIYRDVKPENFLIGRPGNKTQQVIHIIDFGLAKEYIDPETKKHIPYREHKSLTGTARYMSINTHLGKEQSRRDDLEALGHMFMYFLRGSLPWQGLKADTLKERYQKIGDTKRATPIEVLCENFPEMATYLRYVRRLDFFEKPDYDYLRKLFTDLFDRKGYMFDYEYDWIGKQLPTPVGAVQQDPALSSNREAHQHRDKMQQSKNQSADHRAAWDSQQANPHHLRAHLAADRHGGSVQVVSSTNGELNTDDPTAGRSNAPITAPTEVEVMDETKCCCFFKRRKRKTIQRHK
Sequence of Casein kinase I isoform gamma-1 (Homo sapiens) (Q9HCP0 whole entry, looked up, canonical isoform): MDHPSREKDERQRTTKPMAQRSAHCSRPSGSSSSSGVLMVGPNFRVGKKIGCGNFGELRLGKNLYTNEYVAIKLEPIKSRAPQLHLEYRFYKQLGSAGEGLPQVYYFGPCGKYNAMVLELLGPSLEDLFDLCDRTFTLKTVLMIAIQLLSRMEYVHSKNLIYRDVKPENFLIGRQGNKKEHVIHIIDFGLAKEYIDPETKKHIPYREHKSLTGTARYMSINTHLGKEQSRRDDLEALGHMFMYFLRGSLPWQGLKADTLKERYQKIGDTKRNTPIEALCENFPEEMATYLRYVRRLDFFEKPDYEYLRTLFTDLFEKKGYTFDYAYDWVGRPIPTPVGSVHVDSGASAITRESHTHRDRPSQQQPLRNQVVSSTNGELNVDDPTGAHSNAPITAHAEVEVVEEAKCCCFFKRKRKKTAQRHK
Sequence of Casein kinase I isoform alpha (Homo sapiens) (P48729 2-337 limits assumed): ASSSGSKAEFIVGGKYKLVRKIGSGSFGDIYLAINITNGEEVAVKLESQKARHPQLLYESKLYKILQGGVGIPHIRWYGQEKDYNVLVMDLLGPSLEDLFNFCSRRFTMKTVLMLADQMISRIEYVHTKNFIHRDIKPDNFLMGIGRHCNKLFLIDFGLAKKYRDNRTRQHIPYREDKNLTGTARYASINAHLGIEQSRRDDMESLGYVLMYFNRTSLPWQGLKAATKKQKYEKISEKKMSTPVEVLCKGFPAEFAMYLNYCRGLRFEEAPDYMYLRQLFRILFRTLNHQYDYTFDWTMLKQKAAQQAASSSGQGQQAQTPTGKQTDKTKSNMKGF
Sequence of Casein kinase I isoform gamma-2 (Homo sapiens) (P78368 whole entry, looked up, canonical isoform): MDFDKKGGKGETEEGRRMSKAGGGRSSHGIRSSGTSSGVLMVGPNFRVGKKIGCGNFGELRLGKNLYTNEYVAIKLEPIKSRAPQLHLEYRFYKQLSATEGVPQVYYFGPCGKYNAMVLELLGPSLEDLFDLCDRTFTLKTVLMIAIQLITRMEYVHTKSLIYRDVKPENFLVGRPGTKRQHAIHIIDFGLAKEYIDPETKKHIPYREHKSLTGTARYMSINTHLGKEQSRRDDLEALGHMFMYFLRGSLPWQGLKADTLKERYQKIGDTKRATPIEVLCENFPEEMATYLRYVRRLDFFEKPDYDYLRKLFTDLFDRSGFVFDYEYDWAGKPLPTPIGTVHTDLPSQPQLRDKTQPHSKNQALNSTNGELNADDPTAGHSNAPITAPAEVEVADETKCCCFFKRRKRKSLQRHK

Row | Compound | inhibition [1] | inhibition [2] | inhibition [3] | inhibition [4] | inhibition [5] | inhibition [6] | inhibition [7] | inhibition [8] | inhibition [9] | inhibition [10] | inhibition [11] | inhibition [12] | inhibition [13] | inhibition [14] | inhibition [15] [%] | inhibition [16] | inhibition [17] | inhibition [18] | inhibition [19] | inhibition [20]
1 | CCOc1ccc2c(-c3ccnc(Nc4cc(OC)cc(C(F)(F)F)c4)n3)cnn2n1 | 37% | 0.8% | 0.89% | 0.22% | -0.73% | 2.19% | 3.91% | -0.62% | 1.33% | -0.22% | 2.72% | -2.09% | 2.37% | 2.86% | 12.1 | 2.24% | 12.5% | 1.37% | 11.9% | 3.56%
2 | NS(=O)(=O)c1cccc(N/C=C2\C(=O)Nc3ccccc32)c1 | 14.4% | 4.45% | 4.78% | 1.7% | 1.39% | 8.16% | 21.6% | 4.71% | 10.6% | 3.71% | 12.7% | 5.4% | 14% | 2.85% | 7.45 | 4.87% | 8.39% | 5.07% | 16% | 4.56%
3 | COc1cc(N2CCN(C(C)C)CC2)ccc1Nc1nc(Nc2cccc3ncccc23)c2cc[nH]c2n1 | 0.59% | 5.22% | 31.2% | 0.31% | 11.3% | -0.03% | 2.43% | -1.03% | -0.55% | -1.25% | -1.47% | -2.11% | 0.2% | 1.38% | 4.94 | 1.96% | 3.44% | 2.69% | 4.49% | 1.33%
4 | COc1cc(N2CCN(C(C)C)CC2)ccc1Nc1nc(Nc2cccc(F)c2C(=O)O)c2cc[nH]c2n1 | 6.19% | 21.1% | 70.9% | 9.88% | 49.2% | 6.82% | 7.9% | 3.56% | 5.73% | 2.68% | 4.83% | 1.83% | 4.22% | 1.3% | 1.51 | 1.99% | 5.79% | 4.11% | 4.66% | 4.48%
5 | CCS(=O)(=O)c1ccc(OC)c(Nc2ncc(-c3cccc(F)c3)o2)c1 | 11.5% | 6.42% | 5.86% | 3.41% | 3.46% | 5.47% | 7.11% | 4.64% | 5.04% | 3.91% | 4.64% | 3.7% | 4.58% | 1.72% | 0.96 | 3.74% | 4.31% | 4.05% | 5.69% | -0.92%
6 | Cc1cc(O)cc(C)c1/C=C/c1cncc(C(N)=O)c1 | 1.71% | 0.78% | 0.81% | 0.45% | -0.39% | -2.11% | 2.52% | 2.23% | 3.19% | 1.83% | 2.37% | 2.87% | 2.49% | 0.12% | 1.3 | 1.56% | 1.98% | 2.51% | 3.29% | -0.91%
7 | NS(=O)(=O)c1ccc(N/N=C2\C(=O)Nc3ccc(C(=O)NCc4ccncc4)cc32)cc1 | 44% | 5.34% | 20.7% | 2.55% | 2.67% | 1.19% | 2.77% | 2.33% | 4.19% | 1.94% | 4.22% | 1.86% | 5.91% | 31.4% | 71.3 | 84.9% | 110% | 78% | 86.2% | 53.2%
8 | COc1ccc(-c2nn3ncccc3c2-c2ccnc(Nc3ccc(F)c(F)c3)n2)cc1 | 5.55% | 4.21% | 5.79% | 2.03% | 5.03% | 4.64% | 6.66% | 4.01% | 4.36% | 3.31% | 3.56% | 3.89% | 3.22% | -0.93% | 2.75 | 0.74% | 3.93% | 3.63% | 3.97% | 1.3%
9 | CC1=C(C(=O)Nc2ccc3[nH]ncc3c2)C(c2ccc(F)cc2)N=C(c2ccc(C(F)(F)F)nc2)N1 (stereo not given) | 2.03% | 1.72% | -0.03% | 0.88% | -1.54% | 0.89% | 2.81% | 3.19% | 2.72% | 0.59% | 2.44% | 0.89% | 1.64% | -0.29% | 0.48 | 2.22% | 3.53% | 2.03% | 3.67% | 0.12%
10 | CC1(C)CC(n2cnc(-c3ccc(F)cc3)c2-c2ccnc(N)n2)CC(C)(C)N1 | 0.35% | 1.43% | 2.2% | 0.62% | 2.34% | 12.5% | 58.5% | 0.31% | 2.25% | 0.35% | 0.56% | -0.9% | 5.01% | -0.29% | 0.21 | 1.22% | 0.26% | 1.34% | 0.26% | 2.06%
11 | Fc1ccc(Nc2nccc(-c3c(-c4ccc(C(F)(F)F)cc4)nn4ncccc34)n2)cc1F | 5.12% | 2.94% | 0.83% | 0.43% | -1.83% | 8.3% | 5.37% | 3.69% | 4.68% | 1.53% | 4.13% | 3.32% | 3.74% | -0.65% | 0.76 | 1.15% | -0.44% | 3.94% | 3.93% | 0.39%
12 | O=C(O[C@H]1CN[C@H](C#Cc2cc3ncnc(Nc4ccc5c(cnn5Cc5ccccc5)c4)c3s2)C1)N1CCOCC1 | 1.41% | 0.75% | -0.13% | -0.69% | -1.3% | -2.11% | 0.76% | -0.81% | 0.82% | -0.61% | 0.77% | -1.09% | 1.79% | 2.44% | 4.08 | 0.92% | -1.09% | 3.48% | 2.34% | -0.1%
13 | CN1CCN(Cc2ccc(-c3cc4ncnc(Nc5ccc(OCc6cccc(F)c6)c(Cl)c5)c4s3)o2)CC1 | 2.76% and 4.14% | 2.79% and 6.19% | 3.62% and 7.65% | 0.34% and 4.58% | 0.35% and 5.87% | 3.03% and 3.11% | 4.88% and 3.62% | 2.79% and 5.01% | 4.51% and 5.57% | 2.31% and 3.69% | 4.06% and 5.69% | 2.07% and 2.73% | 3.72% and 4.9% | 1.26% and -0.15% | 3.35 | 2.79% and 0.8% | 5.88% and 5.34% | 3.41% and 3.54% | 4.99% and 6.73% | -1.62% and 3.97%
